Screening results (PubChem BioAssay)
A549 tox: Nrf2 qHTS screen for inhibitors: counterscreen for cytotoxicity; A549 ARE-Fluc cells, CellTiter-Fluor viability, 18-24 h; Potency, µM (series often up to 46 µM), without a hit: at the highest dose activity change, negative = cytotoxicity, actives largely listed as inhibitors; actives 0.16% (n = 390,000); AID 504648, 2011; further: potency means the concentration at half of the fitted maximal effect; on the % scale 0 is the no-effect control and ±100 the full control effect
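Cytotoxicity counterscreen: CellTiter-Fluor fluorescence was measured in A549 ARE_Fluc cells after 18-24 h of compound exposure in a concentration series. The subsequent BugLite luminescent read reports ARE-luciferase activity.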
Nrf2 ARE act: qHTS of Nrf2 Activators; AID 624171, 2012; AREc32 ARE-luciferase reporter (MCF7-derived line), luminescence, 24 h; actives 0.31% (n = 410,000); Potency, µM (doses to about 46.1 µM), for the others: at the highest dose activation, most hits filed as activators; further: potency means the concentration at half of the fitted maximal effect; % of control where 0% means no effect; nearly all actives have a fitted effect of over 65% in size
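Steps: seed AREc32_Fluc cells (1000/well, 5% FBS OPTI-MEM); incubate overnight at 37 deg C; add 23 nL compound; incubate 24 hr; add Steady-Glo; hold 30 min RT; read luminescence.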
miR-21 reporter: qHTS Assay for Modulators of miRNAs and/orActivators of miR-21. 340,000 tested, under 10 active. Potency, µM (doses to about 38.3 µM), without a hit: at the top dose activity change, positive = activation, most hits filed as activators. HeLa miR-21 FLuc reporter, luciferase, 48 h;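 further: % of control where 0% means no effect; miR-21 action dims this reporter so a rising signal means less miR-21 action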
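Compounds were titrated across several concentrations (up to approximately 40 uM) and incubated 48 hours with HeLa miR-21-FLuc reporter cells (miR-21 target sequence downstream of FLuc, endogenous miR-21). Readout was firefly luciferase luminescence after lytic detection reagent.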
Nrf2 inh: Nrf2 qHTS screen for inhibitors | A549 ARE-Fluc reporter, luciferase luminescence, 18-24 h | Potency, µM (titrated, usually from 46 µM), without a hit: at the highest dose activity change, negative = inhibition, usual class: inhibitors | actives 2.1% (n = 360,000) | AID 504444, 2011; further: potency means the concentration at half of the fitted maximal effect; on the % scale 0 is the no-effect control and ±100 the full control effect; nearly all actives have a fitted effect of over 60% in size
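Concentration-response testing used A549 ARE_Fluc cells at 5000 cells/well. Following an 18-24 h compound incubation, viability was read by fluorescence (Ex 405/Em 525) and luciferase output by luminescence.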
Mito fusion yeast: qHTS Assay for Small Molecule Inhibitors of Mitochondrial Division or Activators of Mitochondrial Fusion; S. cerevisiae fusion-defective mutant growth rescue, CellTiterGlo 48 h; Potency, µM (doses to about 46.1 µM), for inactives: top-dose growth rescue (activation), most hits filed as activators; actives 0.23% (n = 320,000); further: potency means the concentration at half of the fitted maximal effect; % of control where 0% means no effect; nearly all actives have a fitted effect of over 45% in size
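S. cerevisiae fusion-defective temperature-sensitive mutants (e.g. fzo1-1, mgm1-5) grown 48 h at 37C in YPEG (ethanol/glycerol non-fermentable) medium with 23 nl compound per well; growth rescue read as CellTiterGlo luminescence.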
Starred values were filed as active, the others as inactive. The list is not random: actives were taken first. Their share in the collection is about 2.3%. The call rests on the fitted dose curve; in most records, active means well fitted curve in the direction sought with a large enough effect; inconclusive means small, poorly fitted or top-dose-only effect, or another doubt; inactive means no such curve, though single readings can be large; an effect the other way counts as inactive or inconclusive.

O=C(c1ccc2c(=O)n(Cc3ccc4c(c3)OCO4)c(=S)[nH]c2c1)N1CCN(Cc2ccccc2)CC1 was read as A549 tox -9.2% and Nrf2 inh inconclusive.
Cc1cc(Br)cn2c(Cc3ccccc3)c(-c3ccco3)nc12 was read as Nrf2 ARE act 10µM*.
Screening CS(=O)(=O)c1ccc(C(=O)OCC(=O)Nc2ccc(OC(F)(F)F)cc2)cc1[N+](=O)[O-] returned A549 tox 7.6% and Nrf2 inh 21.4%.
Screening COc1cc(F)c(S(=O)(=O)N2CCCN(S(=O)(=O)c3ccc(NC(C)=O)cc3)CC2)c(F)c1 returned A549 tox -4.7% and Nrf2 inh inconclusive.
For O=C1/C(=C/c2ccsc2)CC/C1=C\c1cccs1 the results were Mito fusion yeast 11.6µM*.
Screening CC(CCc1ccccc1)NC(=O)CNC(=S)N(Cc1cccs1)C1CCCC1 (stereo not drawn) returned A549 tox inconclusive, Nrf2 ARE act 3.7%, miR-21 reporter 13.4%, Nrf2 inh 14.6µM* and Mito fusion yeast 13.8%.
`Cc1ccc(-c2nc(C(=O)NCC3CCCO3)cc3c2[nH]c2ccccc23)cc1` (stereo not drawn) gave A549 tox -18.0%, Nrf2 ARE act 3.5%, miR-21 reporter 23.4%, Nrf2 inh inconclusive and Mito fusion yeast 0.6%.
`Cc1cc(Br)cn2c(Cc3ccsc3)c(-c3ccco3)nc12` gave Nrf2 ARE act 7.08µM*.
For CCOC(=O)/C=C1\CN(Cc2cc(OC)c(OC)c(OC)c2)S(=O)(=O)c2ccc(C(F)(F)F)cc21 the results were A549 tox 0.0%, Nrf2 ARE act 2.3%, miR-21 reporter 14.4%, Nrf2 inh 20.6µM* and Mito fusion yeast 0.3%.
COc1ccc(N=c2nc(-c3ccccc3)n(-c3ccc(C)cc3)s2)cc1 was read as A549 tox -16.6% and Nrf2 inh inconclusive.
CCOC(=O)CC(NC(=O)N1CCC(CN2CCC(C)CC2)CC1)c1ccccc1 (stereo not drawn) was read as A549 tox 0.5%, Nrf2 ARE act 0.2% and miR-21 reporter -9.8%.
Screening O=C(COc1ccccc1[N+](=O)[O-])NNC(=O)Nc1cccc2ccccc12 returned A549 tox -4.1%, Nrf2 ARE act 14.1µM*, miR-21 reporter -15.6%, Nrf2 inh inconclusive and Mito fusion yeast -4.1%.
Screening Cc1ccccc1-c1nc(C(=O)NCC2CCCO2)cc2c1[nH]c1ccccc12 (stereo not drawn) returned A549 tox -9.8%, Nrf2 ARE act 3.4%, miR-21 reporter 25.3%, Nrf2 inh 23.1µM* and Mito fusion yeast 18.2%.
For CC1CCCN(C(=O)c2ccc3c(=O)n(Cc4ccc5c(c4)OCO5)c(=S)[nH]c3c2)C1 (stereo not drawn) the results were A549 tox -19.6%, Nrf2 ARE act 0.2%, miR-21 reporter -3.4%, Nrf2 inh 25.9µM* and Mito fusion yeast 0.6%.
CCOC(=O)c1cc(-c2ccccc2)sc1NC(=O)COC(=O)c1ccc(Cl)c(S(N)(=O)=O)c1 was read as A549 tox inconclusive, Nrf2 ARE act 0.1%, miR-21 reporter 1.0%, Nrf2 inh 23.1µM* and Mito fusion yeast 0.7%.
`Cc1ccc2nc(NCc3ccccc3)c3nncn3c2c1` gave A549 tox 8.8%, Nrf2 ARE act -0.5%, miR-21 reporter 3.7% and Nrf2 inh 0.0%.
For Cc1ccc(SCC(CC(C)C)N2CCN(C)CCC2=O)cc1 (stereo not drawn) the results were A549 tox -5.1% and Nrf2 inh inconclusive.
O=C1/C(=C/c2cccs2)CCC/C1=C\c1cccs1 was read as A549 tox 0.7%, Nrf2 ARE act inconclusive, miR-21 reporter -67.0%, Nrf2 inh inconclusive and Mito fusion yeast 2.0%.
O=C(COc1cccnc1[N+](=O)[O-])N1CCC(Cc2ccccc2)CC1 was read as A549 tox 1.7%, Nrf2 ARE act 2.7% and Nrf2 inh 14.6µM*.
